In all, about 350,000 compounds went through this assay and about 450 (0.13%) were called active. The rule behind the calls is not given here. The list is a sample of the results. Measured potencies and affinities stand elsewhere.
test: inhibitors of VEEV TC-83 cytopathic effect, confirmation, Vero cells (AID 588727); settings: VEEV TC-83 cytopathic effect inhibition, at 20 µM; active compounds read high unless noted

Row | SMILES | inhibition
1 | Fc1ccc(-c2nnc(Cc3ccc(Cl)cc3)o2)cc1 | inactive
2 | Cc1ccc(OCCSc2nc(N)cc(N)n2)cc1 | 3.61% (inactive)
3 | O=C(c1ccc(F)cc1)c1ccc(-c2ccc(F)cc2)nc1 | 1.5% (inactive)
4 | Cc1cc(C)c2nc(N(CCCN(C)C)C(=O)c3ccc4c(c3)OCCO4)sc2c1 | 11.7% (inactive)
5 | COc1ccc(Cl)c2sc(N(CCN(C)C)C(=O)c3ccc4c(c3)OCCO4)nc12 | 3.95% (inactive)
6 | CN(Cc1ccccc1)C(=O)CN(C)S(=O)(=O)c1ccc(F)cc1 | 0.12% (inactive)
7 | COc1ccc2cc(-c3cc(C(=O)OCC(=O)Nc4c(C)n(C)n(-c5ccccc5)c4=O)c4ccccc4n3)ccc2c1 | inactive
8 | Cc1c(NC(=O)COC(=O)c2cc(-c3cccc4ccccc34)nc3ccccc23)c(=O)n(-c2ccccc2)n1C | 2.81% (inactive)
9 | CC(C)[C@H](NC(=O)C1CC(=O)N(c2ccc3c(c2)OCCO3)C1)C(=O)NC1CCCC1 (stereo not given in full) | 3.54% (inactive)
10 | O=C(CSc1nnc(-c2ccccc2Br)o1)N1CCOCC1 | 0.96% (inactive)
11 | Cc1ccc(CC2SC(=O)NC2=O)cc1Cl (stereo not given) | 4.25% (inactive)
12 | O=C1NC(=O)C(Cc2cccc(Oc3ccccc3)c2)S1 (stereo not given) | 0.8% (inactive)
13 | Cc1ccccc1N1C(=O)C(Cc2ccc(F)cc2)S/C1=C(\C#N)C(N)=O (stereo not given) | 0.67% (inactive)
14 | Nc1ccc(CC2SC(=O)NC2=O)cc1 (stereo not given) | 0.36% (inactive)
15 | COc1ccc(/C=C(/NC(=O)c2ccccc2)C(=O)N2CCCC2)cc1 | 1.46% (inactive)
16 | CCN(Cc1ccccc1)C(=O)c1ccc(N(C)S(=O)(=O)c2ccc(C)cc2)cc1 | 10.1% (inactive)
17 | CC(=O)NC1=NN(C(C)=O)C(c2ccc(C)cc2)S1 (stereo not given) | 0.39% (inactive)
18 | Cc1[nH]c2ccccc2c1/C=N/NC(=O)c1cccc(F)c1 | 4.66% (inactive)
19 | CCOC(=O)CNC(=O)CSc1nc(C(C)C)nc2c1cnn2-c1ccccc1 | 8.46% (inactive)
20 | COc1ccc(-c2cc(=O)oc3cc(OC(C)C(=O)NCCCn4ccnc4)ccc23)cc1 (stereo not given) | 1.83% (inactive)
21 | CCn1c(=O)c2[nH]c(SC)nc2n(CC)c1=O | 1.13% (inactive)
22 | CCCc1nc2c(=O)n(C)c(=O)[nH]c2n1CCC | 0.72% (inactive)
23 | COc1ccccc1-c1ccc2c(c1)O[C@@H](CN(C)C(=O)Nc1cccc(F)c1)[C@H](C)CN([C@H](C)CO)S2(=O)=O | 5.59% (inactive)
24 | O=C(N/N=C(/CC(=O)c1cccs1)C(F)(F)F)c1ccc(O)cc1 | 0.06% (inactive)
25 | O=C(N/N=C(\CC(=O)c1cccs1)C(F)(F)F)c1cccnc1 | inactive

— PubChem BioAssay AID588727 (Southern Research Specialized Biocontainment Screening …, 2011)
